High-throughput results as filed in PubChem.
TDP1 cell CPT: DT40-hTDP1 cell growth loss with CPT; AID 686979; Potency, µM (top dose mostly 46.2 µM), usual class: inhibitors; chicken DT40 Tdp1-/-;hTDP1 cells + 20 nM CPT, ATP luminescence, 48 h; hit rate 12% among 420,000; further: nearly all actives have a fitted effect of over 55% in size
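Chicken DT40 Tdp1-/- cells complemented with human TDP1, 400 cells/well, exposed to compounds plus 20 nM camptothecin for at least 48 h at 37 C; viability read as ATP content by CellTiter-Glo luminescence.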
TDP1 cell noCPT: qHTS for Inhibitors of human tyrosyl-DNA phosphodiesterase 1 (TDP1): qHTS in cells in absence of CPT | DT40 Tdp1-/- hTDP1 cells, no CPT, ATP luminescence, 48 h | Potency, µM (highest dose often 46.2 µM), most hits filed as inhibitors | hit rate 15% among 420,000 | AID 686978, 2013; further: nearly all actives have a fitted effect of over 55% in size
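DT40 Tdp1-/-;hTDP1 cells, no CPT (DMSO vehicle only), 400 cells/well; compounds pin-transferred; ≥48 hr, 37 °C; CellTiter-Glo 30 min RT dark, luminescence read.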
HT1080 IDH1KD tx: kills HT-1080 cells with IDH1 knockdown | Potency, µM (series often up to 46.1 µM), most hits filed as cytotoxic | hit rate 2% among 360,000 | HT-1080 IDH1 knockdown viability, ATP luminescence, 48 h
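CellTiter-Glo luminescence after 48 h compound exposure at 37 degrees C of IDH1-knockdown HT-1080 cells in 5% FBS RPMI. %Activity scaled between DMSO wells and cell-free media wells, with curves fitted and assigned curve classes.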
HT1080NT lethal: kills 2HG-producing HT-1080-NT fibrosarcoma cells. HT-1080-NT fibrosarcoma viability, CellTiter-Glo ATP luminescence, 48 h. Potency, µM (top dose mostly 46.1 µM), actives largely listed as cytotoxic. hit rate 1.6% among 360,000. AID 686970;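 further: NT is the 2HG producing partner of a matched IDH1 knockdown line; nearly all actives have a fitted effect of over 55% in size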
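Read-out is CellTiter-Glo luminescence after 10 minutes at room temperature, following 48 hours' compound treatment of HT-1080-NT cells (750 cells/well, RPMI, 5% FBS, 37 degrees C).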
KB-3-1 cytotox: KB-3-1 parental cell cytotoxicity; hit rate 1.4% among 400,000; KB-3-1 viability, CellTiter-Glo ATP luminescence, 72 h; AID 1347075; Potency, µM (doses to about 46.1 µM), usual class: cytotoxic; further: nearly all actives have a fitted effect of over 60% in size
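Multi-concentration cytotoxicity screen in KB-3-1 cells grown in DMEM lacking phenol red with 10% FBS. After 72 h at 37 °C with compound, ATP-dependent luminescence was recorded.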
KB-V1 MDR tox: KB-V1 MDR subline cytotoxicity | KB-V1 MDR cells viability, CellTiter-Glo, 72 h | Potency, µM (highest dose often 46.1 µM), most hits filed as cytotoxic | hit rate 3.4% among 400,000 | AID 1347076; further: nearly all actives have a fitted effect of over 60% in size
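KB-V1 MDR subline cells in DMEM (phenol-red free, 10% FBS) exposed to compounds in qHTS concentration series for 72 h at 37 degrees C. Viability read by CellTiter-Glo luminescence; concentration-effect curves fitted after normalization and correction.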
Hits are given with their value; i = inactive; ? = inconclusive; nt = no result given; [ ] = remark or other dose. Most compounds without a hit are left out; they make up all but 19% or so of the library. The call rests on the fitted dose curve; in most records, active means well fitted curve in the direction sought with a large enough effect; inconclusive means small, poorly fitted or top-dose-only effect, or another doubt; inactive means no such curve, though single readings can be large; an effect the other way counts as inactive or inconclusive.

SMILES | TDP1 cell CPT | TDP1 cell noCPT | HT1080 IDH1KD tx | HT1080NT lethal | KB-3-1 cytotox | KB-V1 MDR tox
CCOc1ccc(CCNC(=O)c2cn(C)c3ccc(S(=O)(=O)N4CCCCCC4)cc3c2=O)cc1OCC | ? | ? | nt | nt | i | i
O=C(Cc1ccc(Cl)cc1Cl)Nc1ccncc1 | 12µM | ? | i | i | ? | i
CC(C)c1ccc(S(=O)(=O)N2CCC(N3CCN(Cc4ccccc4)C(=O)C3=O)CC2)cc1 | ? | i | nt | nt | i | ?
CCC(=O)N1CCC1(C)C(=O)NCc1ccc(SC)cc1 (configuration not stated) | i | i | ? | i | i | i
CCOC(=O)c1ccc(NC(=O)CSc2nc3cc4ccccc4cc3[nH]2)cc1 | 23.1µM | 18.4µM | nt | nt | i | i
CCCCNC(=O)NNC(=O)COc1cc(C)cc(C)c1 | i | i | i | i | i | i
CSCCC(NC(=O)c1ccccc1Cl)C(=O)N1CCN(C(C)=O)CC1 (configuration not stated) | i | i | i | i | i | i
CCn1cc(CCCC(=O)NCc2ccccc2OC)c2ccccc21 | i | ? | i | i | i | i
COC(=O)c1ccccc1COc1cccn2c(N(C)Cc3cccs3)c(C)nc12 | ? | ? | ? | ? | ? | 18.4µM
CCOCCCNC(=O)Nc1cc(C(=O)NCc2ccc(C(C)C)cc2)ccc1N1CCCC1 | 25.9µM | ? | nt | nt | i | i
COc1ccc(NC(=O)c2oc3ccccc3c2NC(=O)c2cc(C)cc(C)c2)c(OC)c1 | i | i | nt | nt | i | i
O=C(Oc1ccc(N(Cc2cccs2)C2=NS(=O)(=O)c3ccccc32)cc1)c1ccccc1 | ? | 23.1µM | i | i | i | 16.4µM
NC(CCc1ccccc1)c1csc(Nc2nncc3ccccc23)n1 (configuration not stated) | 21µM | 21µM | ? | ? | i | i
COc1ccccc1C(=O)CSc1nccn1C | ? | 16µM | i | ? | i | i
Cc1ccc(OCc2nc3ccccc3n2C(C)C(=O)Nc2c(C)cccc2C)cc1 (configuration not stated) | ? | 18µM | ? | ? | i | ?
N#Cc1cn(CCCOc2ccccc2)c2ccccc12 | 9.2µM | 23µM | i | i | ? | ?
Cc1cccc(-c2cccc(NC(=O)C3CCCN(C(=O)c4ocnc4C)C3)c2)c1 (configuration not stated) | 23.1µM | 20.6µM | i | i | nt | nt
CCC(=O)c1cc(F)c(N2CCN(C(=O)c3ccco3)CC2)cc1C | ? | 29µM | i | i | i | i
COC(=O)c1ccc(CN2CCC3(CCC(CNC(=O)c4ccco4)O3)CC2)cc1 (configuration not stated) | i | i | nt | nt | nt | nt
COc1ccc(-c2cn3nc(N4CCC(C(=O)Nc5ccc(C)cc5)CC4)sc3n2)cc1 | ? | 21µM | nt | nt | i | i
O=C1/C(=C/c2ccncc2)CCc2ccccc21 | ? | 23µM | ? | i | i | 15µM
Cc1ccc(NC(=S)NC(=O)C2CCCCC2)c(Br)c1 | ? | 15µM | ? | ? | i | i
CC(C)(C)C(=O)OC/C(N)=N/OC(=O)c1ccccc1 | ? | i | i | i | i | i
CSC1=NSC2=NC(=O)/C(=C/c3coc4ccccc4c3=O)C(=N)N12 | ? | i | i | i | i | ?
CCN(CC)S(=O)(=O)c1ccc(C(=O)NC2CC(=O)N(c3ccc4c(c3)OCCO4)C2)cc1 (configuration not stated) | i | ? | nt | nt | i | ?
SMILES | TDP1 cell CPT | TDP1 cell noCPT | HT1080 IDH1KD tx | HT1080NT lethal | KB-3-1 cytotox | KB-V1 MDR tox
CN(C)S(=O)(=O)c1cccc(C(=O)Nc2ccccc2)c1 | i | i | i | i | i | i
CC(=NNC(=O)c1ccncc1)c1ccccc1O | 0.18µM | 0.13µM | ? | ? | ? | i
CO[C@H]1C[C@@H]2CC[C@@H](C)[C@@](O)(O2)C(=O)C(=O)N2CCCC[C@H]2C(=O)O[C@H]([C@H](C)C[C@@H]2CC[C@@H](OCCO)[C@H](OC)C2)CC(=O)[C@H](C)/C=C(\C)[C@@H](O)[C@@H](OC)C(=O)[C@H](C)C[C@H](C)/C=C/C=C/C=C/1C | 0.0422µM | 0.0266µM | nt | nt | nt | nt
COc1ccccc1C1OC2=C(Nc3ccc([N+](=O)[O-])cc3N2)C1=O (configuration not stated) | 13µM | 13µM | i | i | i | i
O=C(c1cc([N+](=O)[O-])ccc1Cl)N1c2ccccc2Sc2ccccc21 | ? | 15µM | i | i | i | i
CC(=O)c1cccc(NC(=O)CCc2nnc3ccc(NCc4ccc5c(c4)OCO5)nn23)c1 | i | i | i | i | i | i
Cn1c(OCc2cccnc2)nc2c1c(=O)n(Cc1ccc(Cl)cc1)c(=O)n2C | 11.6µM | 18.4µM | i | i | i | ?
Cc1ccccc1NC(=O)CSc1nc2c(oc3ccccc32)c(=O)n1-c1ccccc1F | ? | 23µM | nt | nt | i | i
CCOc1ccc(CC(=O)Nc2ccc(S(=O)(=O)N3CCCC3)cc2)cc1 | ? | 15µM | i | i | nt | nt
CCc1ccc(OC(=O)CN2C(=O)c3ccccc3C2=O)cc1 | i | i | i | i | i | ?
Cc1cc(Cl)c(O)c(-n2nc3ccccc3n2)c1 | 21µM | ? | i | i | i | i
COc1ccc(OC)c(CCNC(=O)CCC(=O)N2CCOc3ccc(C)cc32)c1 | 23.1µM | ? | i | i | i | i
COc1ccc(NC(=O)N2CC[C@@]3(CCCN(C(=O)c4ccco4)C3)C2)cc1 | i | i | nt | nt | nt | nt
CCCCC(=O)NC(NC(=S)N1CCCCCC1)C(Cl)(Cl)Cl (configuration not stated) | 13µM | 13µM | i | i | i | i
O=C(NCCN1C(=O)S/C(=C/c2cccnc2)C1=O)c1cccs1 | ? | ? | i | i[9.24 µM] | i | i
CC(C)CNc1nc(N)c([N+](=O)[O-])c(N2CCCCCC2)n1 | ? | 16µM | ? | ? | 18µM | 9.2µM
Cc1nc2ccc(F)cc2cc1C(=O)NCc1ccco1 | i | i | i | i | i | i
NC(=S)N=Nc1c(O)[nH]c2cc(F)c(F)cc12 | i | ? | i | i | i | ?
CCc1nnc(NC(=O)c2ccccc2NC(=O)C2CCN(C(=O)c3ccco3)CC2)s1 | 14µM | 11µM | nt | nt | ? | i
COc1ccccc1C(=O)N(Cc1nc(-c2cccc(C)c2)no1)C(C)C | 20.6µM | ? | nt | nt | i | ?
COc1ccc(CNC(=O)c2cnc3sc4cc(OC)ccc4n3c2=O)cc1 | i | i | nt | nt | i | i
CN(C)CCNc1c2c(nc3ccccc13)CCC2 | ? | 18µM | ? | i | i | i
O=C(CN1C(=O)NC(Cc2c[nH]c3ccccc23)C1=O)NCC(F)(F)F (configuration not stated) | i | i | i | i | i | i
O=C(CCCSc1nc2ccccc2[nH]1)NCc1ccccc1F | ? | 21µM | i | i | i | i
Cc1cc2oc3c(c(=O)c2cc1C)C(c1ccc(C(C)C)cc1)N(CCCN1CCOCC1)C3=O (configuration not stated) | 20.6µM | ? | i | i | i | i
COc1ccc(OC)c(C(=O)Cn2nnc(-c3ccc(N4CCOCC4)cc3)n2)c1 | i | i | i | i | 21µM | i
CCOc1ccc(N2C(=O)CC(Sc3nc(O)c(CC)c(=O)[nH]3)C2=O)cc1 (configuration not stated) | i | i | i | i | i | i
CCNC(=O)C1CCCN(c2nn3cc(-c4ccc(C)cc4)nc3s2)C1 (configuration not stated) | 18µM | 23µM | nt | nt | i | i
